Integrin act MD – activates integrin-mediated alleviation for muscular dystrophy; 350,000 tested, 0.064% active; alpha7betagal myoblasts, beta-gal FDG fluorescence, 48 h; AID 624291; Potency, µM (doses to about 38.3 µM), for inactives: top-dose activation, usual class: activators;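 further: 100% = response of the positive control SU9516; nearly all actives have a fitted effect of over 60% in size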
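Alpha7betagal+/- myoblasts (passage 13) were plated 16-24 hr, then exposed to compounds (1:260 dilution of DMSO stock) for 48 hours at 37C. After MPER lysis, β-galactosidase reporter activity was read as FDG fluorescence (ex 480/em 540) after 30 minutes.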
BCR signal inh – chronic active BCR signaling inhibition; Potency, µM (highest dose often 46.1 µM), for inactives: at the top dose activity change, negative = inhibition, actives largely listed as inhibitors; 340,000 tested, 0.05% active; ABC-DLBCL IkBa-CBG/CBR reporter, luminescence ratio, 4 h; AID 493014; active means well fitted inhibition curve with a large enough effect in the signal ratio, with a control signal flat, not every such curve was filed as active; inconclusive means small, poorly fitted or top-dose-only effect, or effect the other way, or a change in a side signal; the % refers to the signal ratio;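 further: plate controls were basal doxycycline-induced cells for no effect and cells given 10 µM MG132 for full effect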
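TMD8 human ABC-DLBCL cells with doxycycline-inducible IκBα–green luciferase fusion and unfused red luciferase, in 0.5% FBS medium; compounds up to 46 uM, 4 h at 37C. Green/red luminescence ratio, filter-overlap corrected, fitted to concentration-response curves.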
uPA surface inh – blocks generation of uPA at the cell surface; cell surface uPA generation assay, qHTS; Potency, µM (highest dose often 38.3 µM), for the others: at the highest dose activity change, negative = inhibition, actives largely listed as inhibitors; 330,000 tested, 0.31% active; AID 540303; active means well fitted inhibition curve with a large enough effect; inconclusive means small, poorly fitted or top-dose-only effect; inactive means no such curve, though single readings can be large or run the other way; tested in mouse RAW 264.7 cells; further: on the % scale 0 is the no-effect control and ±100 the full control effect; nearly all actives have a fitted effect of over 55% in size
VP16 counter – inhibits Gal4-VP16 luciferase reporter, ROR gamma counter-screen; 310,000 tested, 3.5% active; Potency, µM (series often up to 53.6 µM), for the others: top-dose activity, negative = inhibition, hits mostly inhibitors; Drosophila S2 Gal4-VP16 UAS-luciferase, luminescence, 20 h; AID 2546;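 further: Gal4-VP16 expression switched on by copper sulfate through the metallothionein promoter; on the % scale 0 is the no-effect control and ±100 the full control effect; nearly all actives have a fitted effect of over 50% in size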
RORg inh – blocks mouse ROR gamma transcriptional activity | P51450 | Drosophila S2 Gal4-RORgamma UAS-luciferase reporter, 20 h | Potency, µM (doses to about 53.6 µM), without a hit: top-dose activity change, negative = inhibition, most hits filed as inhibitors | 310,000 tested, 5.4% active; further: on the % scale 0 is the no-effect control and ±100 the full control effect; nearly all actives have a fitted effect of over 60% in size
Target sequence (P51450 whole entry, looked up, the tested form may be a part): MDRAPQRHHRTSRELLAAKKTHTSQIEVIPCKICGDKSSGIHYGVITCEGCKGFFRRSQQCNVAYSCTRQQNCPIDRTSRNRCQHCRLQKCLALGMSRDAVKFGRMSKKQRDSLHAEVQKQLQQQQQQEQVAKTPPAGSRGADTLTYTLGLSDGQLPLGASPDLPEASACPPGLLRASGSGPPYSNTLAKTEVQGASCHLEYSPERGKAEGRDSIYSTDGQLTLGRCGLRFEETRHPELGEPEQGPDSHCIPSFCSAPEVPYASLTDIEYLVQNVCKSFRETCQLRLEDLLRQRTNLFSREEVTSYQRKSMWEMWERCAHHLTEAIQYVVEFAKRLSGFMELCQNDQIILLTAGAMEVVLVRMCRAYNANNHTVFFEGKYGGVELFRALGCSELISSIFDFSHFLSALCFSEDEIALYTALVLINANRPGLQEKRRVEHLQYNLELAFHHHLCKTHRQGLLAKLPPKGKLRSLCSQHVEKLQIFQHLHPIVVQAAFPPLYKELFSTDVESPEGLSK
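Compounds are pin-transferred onto Drosophila Schneider cells expressing a copper-inducible Gal4–ROR gamma transactivation domain fusion. After 1 hr, copper sulfate is added to 700 uM final; luciferase is read 20 hr later.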
Mito fusion act – inhibitors of mitochondrial division or activators of mitochondrial fusion; S. cerevisiae fusion-defective mutant growth rescue, CellTiterGlo 48 h; Potency, µM (highest dose often 46.1 µM), for inactives: at the highest dose growth rescue (activation), hits mostly activators; 320,000 tested, 0.23% active; AID 485298; further: % of control where 0% means no effect; nearly all actives have a fitted effect of over 45% in size
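Temperature-sensitive fusion-defective S. cerevisiae (e.g. fzo1-1, mgm1-5) were grown with compound in YPEG medium (3% ethanol, 3% glycerol) for 48 hours at 37C. Growth rescue was measured as viability by CellTiterGlo luminescence after 10 minutes at ambient.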
* marks the source's active call; other numbers are inactive results; [ ] = remark or other dose. In the library only some 5.5% were active in any assay of this set; here they are far more common. Unless noted, the call rests on the fitted dose curve; in most records, active means well fitted curve in the direction sought with a large enough effect; inconclusive means small, poorly fitted or top-dose-only effect, or another doubt; inactive means no such curve, though single readings can be large; an effect the other way counts as inactive or inconclusive. Potency means the concentration at half of the fitted maximal effect.

For Cc1ccc(S(=O)(=O)CCC(=O)OCC(=O)NCCc2ccccc2)cc1 the results were Integrin act MD 0%, BCR signal inh 2%, uPA surface inh 6% and Mito fusion act -4%.
`C[C@H](O)[C@@H]1C(=O)N2C(C(=O)O)=C(SCCN=CN)C[C@@H]12` gave VP16 counter 8%[17 µM] and RORg inh 4%[2.98 µM].
Cc1ccccc1NC(=S)N/N=C1\CC(C)(C)Oc2ccc(O)cc21 was read as Integrin act MD 106%, BCR signal inh inconclusive, uPA surface inh 2%, VP16 counter -8%, RORg inh inconclusive and Mito fusion act -5%.
`C[C@H](CO)N1C[C@H](C)[C@@H](CN(C)C(=O)Nc2cc(F)ccc2F)Oc2ncc(-c3cccc(F)c3)cc2C1=O` gave Integrin act MD -12%.
Screening Cn1cncc1C#Cc1c(C=O)[nH]c2ccccc12 returned Integrin act MD 1%, BCR signal inh inconclusive, uPA surface inh -10% and Mito fusion act 8%.
`Cc1ccc(/C=C2/SC(=S)N(CCCC(=O)Nc3cc([N+](=O)[O-])ccc3O)C2=O)cc1` gave Integrin act MD inconclusive, BCR signal inh inconclusive, uPA surface inh 3%, VP16 counter inconclusive, RORg inh 7.9µM* and Mito fusion act -4%.
CCSc1nnc(NC(=O)CSc2nccn2-c2cccc(C)c2C)s1 was read as Integrin act MD -24%, BCR signal inh 11%, uPA surface inh 6%, VP16 counter inconclusive, RORg inh 10µM* and Mito fusion act 9%.
`Cc1cccc(OCC(=O)N/N=C\c2cccn2C)c1C` gave Integrin act MD -13%, BCR signal inh 0%, uPA surface inh 0%, VP16 counter -2%, RORg inh inconclusive and Mito fusion act 3%.
`CN1CCN(c2ccc(-c3cc(O)c4ncccc4c3)cc2)CC1` gave BCR signal inh inconclusive and Mito fusion act -2%.
NNC(=S)Nc1ccccc1Cl was read as Integrin act MD -19%, BCR signal inh inconclusive, uPA surface inh 0%, VP16 counter 11µM*, RORg inh 7.9µM* and Mito fusion act 5%.
Screening CCn1c(=O)c(C(=O)NCc2ccccn2)c(O)c2ccccc21 returned Integrin act MD 16%, BCR signal inh inconclusive, uPA surface inh -19%, VP16 counter 7.1µM*, RORg inh 3.2µM* and Mito fusion act 2%.
`COc1ccccc1CNC(=S)Nc1cc(C)ccc1C` gave Integrin act MD 8%, BCR signal inh 2%, uPA surface inh 1%, VP16 counter inconclusive, RORg inh 3.2µM* and Mito fusion act -4%.
For O=C(/C=C/c1ccc([N+](=O)[O-])cc1)Nc1ncc([N+](=O)[O-])s1 the results were Integrin act MD -44%, BCR signal inh inconclusive, uPA surface inh inconclusive, VP16 counter 7.1µM*, RORg inh inconclusive and Mito fusion act inconclusive.
Cc1ccc(NCc2ccccc2OCc2ccccc2F)cc1 was read as Integrin act MD 4%, BCR signal inh inconclusive, uPA surface inh 1%, VP16 counter inconclusive, RORg inh -44% and Mito fusion act 9%.
Screening CCNC(=S)NNC(=O)c1cc(C)on1 returned Integrin act MD 5%, BCR signal inh -6%, VP16 counter -10%, RORg inh 18µM* and Mito fusion act -6%.
`CCSc1nnc2ccc(-c3ccc(OC)c(OC)c3)nn12` gave Integrin act MD -15%, BCR signal inh 7.9µM*, uPA surface inh 1%, VP16 counter -11%, RORg inh -14% and Mito fusion act -11%.
COC(=O)[C@@H]1CC[C@H](C)[C@@H](c2ccc(C)cc2)N1C(=O)c1ccc(/C=N\O[C@@H](C)c2cn([C@H]3COC[C@H]3O)nn2)cc1 was read as VP16 counter 6%[10 µM] and RORg inh -22%[10 µM].
Screening COc1ccc(/C=N/NC(=O)CNC(=O)COc2ccccc2)cc1 returned Integrin act MD 1%, BCR signal inh inconclusive, uPA surface inh 2%, VP16 counter 7%, RORg inh 2% and Mito fusion act -3%.
For CN(C)CC(C(=O)c1ccccc1)c1ccccc1 (stereo unspecified) the results were Integrin act MD -10%, BCR signal inh inconclusive, uPA surface inh -6%, VP16 counter 7.1µM*, RORg inh 7.1µM* and Mito fusion act -11%.
`C=CCNc1nc(NCC)nc(N2CCOCC2)n1` gave Integrin act MD 20%, BCR signal inh inconclusive, uPA surface inh -9%, VP16 counter -23%, RORg inh 2µM* and Mito fusion act -9%.
For CCC(C)[C@H]1CNC(=S)N1CCc1cc(C(F)(F)F)cc(C(F)(F)F)c1 (stereo partly specified) the results were Integrin act MD -46%, BCR signal inh -12%, uPA surface inh -6%, VP16 counter 4µM*, RORg inh 2.2µM* and Mito fusion act -19%.
Screening COc1ccc(/C=N/NC(=O)c2ccc(NC(C)=O)cc2)cc1COc1ccc(F)cc1F returned Integrin act MD 11%, BCR signal inh inconclusive, uPA surface inh 4%, VP16 counter 10µM*, RORg inh 11µM* and Mito fusion act -6%.
COC(=O)c1ccc(NC(=O)COc2ccc([N+](=O)[O-])cc2)cc1 was read as Integrin act MD -17%, BCR signal inh 5%, uPA surface inh -1%, VP16 counter 10µM*, RORg inh -44% and Mito fusion act 0%.
Screening COc1ccc(-c2nnc(SCC(=O)NNC(=O)c3ccc(C)cc3)o2)cc1 returned Integrin act MD -4%, BCR signal inh 0%, uPA surface inh -2%, VP16 counter -9%, RORg inh -31% and Mito fusion act -2%.
`COc1ccc(N2CCN(C(=S)Nc3ccc(C)cc3C)CC2)cc1` gave Integrin act MD -9%, BCR signal inh -1%, uPA surface inh -5%, VP16 counter -17%, RORg inh -14% and Mito fusion act -6%.
Screening COc1ccccc1/C(C)=N/NC(=S)NCc1ccccc1 returned Integrin act MD 14%, BCR signal inh inconclusive, uPA surface inh 8%, VP16 counter 7.1µM*, RORg inh 3.2µM* and Mito fusion act -4%.
For CN(c1ccccc1)c1nc(-n2ccnc2)nc(-n2ccnc2)n1 the results were Integrin act MD -4%, BCR signal inh 7%, uPA surface inh 9%, VP16 counter -4%, RORg inh -12% and Mito fusion act -8%.
For CCCCCCCCCCCCCC(=O)N[C@@H](C)[C@H](O)c1ccccc1 the results were VP16 counter -3% and RORg inh 2%.
